Bioassay records deposited in PubChem by several laboratories.
PABP FP inh: PABP-poly(A) binding inhibition; PABP-poly(A) RNA binding, fluorescence polarization; inhibition, % at 35 µM; 290,000 compounds, 1% hits; AID 2014;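 also: calls also rest on retests at 20 µM and on dose response follow-up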
Target sequence (P11940 whole entry, looked up): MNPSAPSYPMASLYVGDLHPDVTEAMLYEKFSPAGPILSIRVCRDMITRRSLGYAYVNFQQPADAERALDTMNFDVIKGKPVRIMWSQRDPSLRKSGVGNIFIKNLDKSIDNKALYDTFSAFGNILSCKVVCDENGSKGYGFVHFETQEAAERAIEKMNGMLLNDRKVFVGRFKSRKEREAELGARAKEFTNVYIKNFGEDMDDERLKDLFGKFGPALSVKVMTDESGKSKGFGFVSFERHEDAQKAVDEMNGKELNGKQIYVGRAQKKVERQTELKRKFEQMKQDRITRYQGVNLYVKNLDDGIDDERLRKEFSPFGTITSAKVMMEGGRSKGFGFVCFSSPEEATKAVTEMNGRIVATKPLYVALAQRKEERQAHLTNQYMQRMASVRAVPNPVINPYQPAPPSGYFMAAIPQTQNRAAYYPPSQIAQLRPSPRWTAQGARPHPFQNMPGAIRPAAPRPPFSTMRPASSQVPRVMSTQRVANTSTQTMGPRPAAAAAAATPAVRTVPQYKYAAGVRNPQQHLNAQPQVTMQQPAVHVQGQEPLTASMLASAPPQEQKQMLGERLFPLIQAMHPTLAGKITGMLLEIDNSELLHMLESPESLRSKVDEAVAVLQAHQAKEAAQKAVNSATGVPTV
eIF4H inh: inhibitors of RNA binding by human eIF4H | Q15056 | eIF4H fluorescence polarization binding assay | inhibition, % at 35 µM | 290,000 compounds, 0.94% hits | AID 2012;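 also: calls also rest on retests at 20 µM and on dose response follow-up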
PERK inhibitor: inhibitors of human PERK kinase; Q9NZJ5; CHO PERK-DD fusion, SEAP luminescence translation reporter; inhibition, % at 5.6 µM; 220,000 compounds, 0.17% hits; AID 1416;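 active = inhibition above the mean inhibition of all tested compounds plus 3 SD, set separately per screening campaign, cut at about 2.9% in these data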;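 also: PERK kinase domain activated by AP20187 dimerizer at 100 nM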
GRK2 aptamer HTS: inhibitors of human GRK2 displacing RNA aptamer | P25098 | bead flow cytometry, FAM-aptamer displacement from GRK2 | inhibition of aptamer binding, % at 10 µM | 330,000 compounds, 0.59% hits;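 active = inhibition of aptamer binding above 40%, roughly 3 SD of noise, on plates passing a quality check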;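 also: median bead fluorescence of bound FAM aptamer so fluorescent compounds give negative values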
PABP1 MLLE inh: blocks PAM2 peptide binding to the PABP1 MLLE domain. P11940. GST-MLLE / FITC-PAM2 fluorescence polarization. inhibition, % at 20 µM. 360,000 compounds, 0.36% hits; in the data active = inhibition above about 35%, passing the limit was not always enough
GRK2 inh confirm: confirmation of human GRK2 inhibitors displacing RNA aptamer; shares compounds with GRK2 aptamer HTS; bead-bound GRK2, FAM-aptamer displacement, flow cytometry; aptamer displacement, % at 10 µM; 2,000 compounds, 4% hits; AID 504451;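 active = aptamer displacement above 40%, near three times the noise of non-fluorescent compounds, on plates passing quality checks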;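 also: negative values mostly reflect intrinsic compound fluorescence rather than true enhancement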
Aptamer quench 1: counter-screen for GRK2 aptamer inhibitors: fluorescent aptamer quenchers. AID 504521. Fluorescent RNA aptamer beads, quenching, flow cytometry; active compounds read high. shares compounds with GRK2 aptamer HTS. fluorescence change (kMESF span), kMESF (concentration not given with the values). 110 tested, under 10 active;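 active = compounds whose bead fluorescence drops by more than 37 kMESF across the dose range, marking them as dye quenchers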
FAM quench CP1: quenches fluorescent RNA aptamer, GRK2 hit artifact; shares compounds with GRK2 aptamer HTS; Carboxyfluorescein RNA aptamer on beads, flow cytometry quenching; active compounds read low; fluorescence response (% of DMSO), % at 10 µM; 2,000 tested, under 10 active; AID 504580;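 active = compounds that quench the bead-bound fluorescent RNA probe, cutting fluorescence to under half of the solvent control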;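 also: counterscreen run without GRK2 so only probe quenching by compound is measured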
Large screens that a line does not name were inactive (follow-up assays come after a bar, where shown). In the library only some 1.9% were active in any assay of this set; here they are far more common. Unless noted, no rule for the calls is given here.

Cc1cc2c(NC(=O)CC(C)(C)CC(=O)O)cccc2nn1	none
c1cc2c3c(cccc3c1)C(N1CCN(C3=Nc4cccc5cccc3c45)CC1)=N2	none (no result: PABP FP inh, eIF4H inh, GRK2 aptamer HTS, PABP1 MLLE inh)
Cc1ccccc1C(=O)Nc1nncs1	none
CN(C)CCCNc1ccc(-c2n[nH]c(=O)c3ccccc23)cc1[N+](=O)[O-]	none (no result: PERK inhibitor)
O=C(Cn1c(=O)c2cccn2c2ccc(F)cc21)NCCCN1CCN(c2ccccc2F)CC1	none (no result: PERK inhibitor) | GRK2 inh confirm inactive | FAM quench CP1 inactive
C=C(C)C(=O)Nc1cccc(C2=NOC3(C2)C[C@H](C(N)=O)N(C(=O)/C=C/C)C3)c1 (stereo partly drawn)	PABP FP inh 68.4, eIF4H inh 87.8, GRK2 aptamer HTS 70.0 (no result: PERK inhibitor) | GRK2 inh confirm 50.0 | Aptamer quench 1 inactive | FAM quench CP1 inactive
CN1CCN(c2ccc(-c3cccc(NC(=O)COc4ccc(Cl)cc4)c3)nn2)CC1	none (no result: PABP FP inh, eIF4H inh, PERK inhibitor) | GRK2 inh confirm inactive | FAM quench CP1 inactive
CC(c1nnc(SCC(=O)Nc2cccnc2Cl)n1Cc1ccccc1)N(C)C (stereo not drawn)	GRK2 aptamer HTS 99 | GRK2 inh confirm inactive | FAM quench CP1 inactive
COc1ccccc1N1CCN(/N=C/C=C/c2ccccc2[N+](=O)[O-])CC1	none
O=Cc1cccn1-c1c(C(=O)O)cnn1-c1ccccc1	none
Cc1c(N2C(=O)c3ccc4c5c(ccc(c35)C2=O)CC4)c(=O)n(-c2ccccc2)n1C	PABP FP inh 71, eIF4H inh 93, GRK2 aptamer HTS 46 | GRK2 inh confirm inactive | FAM quench CP1 inactive
CCOCCCNC(=O)C(NC(=O)C1CCC(=O)N1)c1ccc(C)cc1 (stereo not drawn)	GRK2 aptamer HTS 45.0 | GRK2 inh confirm inactive | FAM quench CP1 inactive
CCOC(=O)C1=C(N)Oc2cc(O)ccc2C1c1cccc([N+](=O)[O-])c1 (stereo not drawn)	none
O=C(C1CCCN(S(=O)(=O)c2cccc3nsnc23)C1)N1CC=C(c2ccccc2)CC1 (stereo not drawn)	none | GRK2 inh confirm inactive | FAM quench CP1 inactive
CC1CCN(CCOCCOc2ccccc2Br)CC1	GRK2 aptamer HTS 95 | GRK2 inh confirm inactive | FAM quench CP1 inactive
O=C(N/N=C/c1cccc(F)c1)c1c(O)c2ccccc2[nH]c1=O	GRK2 aptamer HTS 70 | GRK2 inh confirm inactive | FAM quench CP1 inactive
O=C(NCCCN1CCN(c2ccccc2F)CC1)Nc1ccc(F)cc1	none | GRK2 inh confirm inactive | FAM quench CP1 inactive
C=C(C)C(=O)Nc1cccc(C2=NOC3(C2)C[C@@H](C(N)=O)N(C(=O)/C=C/CC)C3)c1 (stereo partly drawn)	PABP FP inh 56.1, eIF4H inh 84.1, GRK2 aptamer HTS 61.0 (no result: PERK inhibitor) | GRK2 inh confirm 41.2 | Aptamer quench 1 inactive | FAM quench CP1 inactive
Cn1c(=O)c2[nH]c(CN(Cc3ccccc3)Cc3ccccc3)nc2n(C)c1=O	none
COc1ccc(NC(=O)C2Cc3c(-c4ccccc4Oc4ccccc4)ccnc3O2)cc1OC (stereo not drawn)	none (no result: PABP FP inh, eIF4H inh, PERK inhibitor, GRK2 aptamer HTS)
CC(=O)c1cccc(NC(=O)c2cc(-c3ccc(F)cc3)on2)c1	none | GRK2 inh confirm inactive | FAM quench CP1 inactive
COCc1cc(C)nc(SCC(=O)Oc2ccccc2)c1C#N	none
COC(=O)c1csc(C2OC(CO)C(O)C2O)n1 (stereo not drawn)	none (no result: PABP FP inh, eIF4H inh, PERK inhibitor, GRK2 aptamer HTS)
Cc1cc(C(=O)COC(=O)c2ccc(NC(=O)CC#N)cc2)c(C)n1CCc1ccc(F)cc1	GRK2 aptamer HTS 57.0 (no result: PABP FP inh, eIF4H inh, PERK inhibitor) | GRK2 inh confirm inactive | FAM quench CP1 inactive
N#CC1=C(N)C(C#N)(C#N)C(c2ccc[nH]2)C2CCCC=C12 (stereo not drawn)	PABP FP inh inconclusive, eIF4H inh inconclusive
CC(C(=O)OCC(=O)N1CCN(c2ccccc2)CC1)N1C(=O)c2ccccc2C1=O (stereo not drawn)	none (no result: PABP FP inh, eIF4H inh, PERK inhibitor) | GRK2 inh confirm inactive | FAM quench CP1 inactive
COc1ccc(/C=C/C(=O)OCc2cc(=O)n3c(n2)sc2ccccc23)cc1	none
CCNC(=S)NNC(=O)c1csc(C)c1	none
COc1ccc(N2CCN(C(CNS(=O)(=O)c3ccccc3)c3ccccc3)CC2)cc1 (stereo not drawn)	GRK2 aptamer HTS 47 (no result: PERK inhibitor) | GRK2 inh confirm inactive | Aptamer quench 1 inactive | FAM quench CP1 inactive
OCCOCCN1CCN(C2=Nc3ccccc3Sc3ccccc32)CC1	none
COc1cccc(-c2c(NC(C)=O)n(C)c3ccccc3c2=O)c1	GRK2 aptamer HTS 46 (no result: PERK inhibitor) | GRK2 inh confirm inactive | FAM quench CP1 inactive
Cc1ccc(-c2nn(-c3ccccc3)cc2/C=C/C(=O)OCC(=O)NC2CC2)o1	GRK2 aptamer HTS 78.0 | GRK2 inh confirm inactive | FAM quench CP1 inactive
O=C(C1CC(=O)N(c2ccccc2)C1)N1CCN(c2ccccc2)CC1 (stereo not drawn)	none (no result: PERK inhibitor)
Cc1cccc(/C=N\N=C\c2cccc(C)c2)c1	none (no result: PERK inhibitor, GRK2 aptamer HTS)
O=C(CN(Cc1ccccc1)S(=O)(=O)c1ccc(S(=O)(=O)N2CCOCC2)cc1)Nc1ccccc1	GRK2 aptamer HTS 52 | GRK2 inh confirm inactive | FAM quench CP1 inactive
